In PubChem BioAssay AID1159580 (chemical genetic matrix, 2015):
“And” between values parts separate entries of the source, which are not always exact repeats. Identical values can stand only once. Among all 5,500 compounds or so, about 2,000 (36%) were called active. About 18% were inconclusive and are not listed. Rule as the data show it: active = normalized growth mostly below about 0.91 (no sharp cut-off); inconclusive = no clear call, values can overlap the other calls; inactive = mostly above about 0.92. This is one part of the list.

Assay: chemical genetic growth profiling, strain panel (AID 1159580);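 also: tested at 20 µM; growth read once vehicle control cultures reached saturation at 30 °C; 1 = growth at the plate median or of vehicle wells; lower values mean less growth of the strain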
Conditions: S. cerevisiae deletion strains, growth OD

Measured: normalized growth

COc1ccc(C2C(=O)c3ccccc3C2=O)cc1
inactive: locus YAL013W, strain DEP1, active compounds read low 0.997 | locus YAL021C, strain ccr4, active compounds read low 1.01 | locus YAL026C, strain drs2, active compounds read low 0.983 | locus YAL030W, strain snc1, active compounds read low 1 | locus YBL061C, strain skt5, active compounds read low 1.01 | locus YBR009C, strain hhf1, active compounds read low 0.998 | locus YBR021W, strain FUR4, active compounds read low 1.01 | locus YBR023C, strain chs3, active compounds read low 1.01 | locus YBR171W, strain sec66, active compounds read low 0.978 | locus YBR229C, strain ROT2, active compounds read low 1 | locus YBR231C, strain swc5, active compounds read low 1.02 | locus YBR279W, strain paf1, active compounds read low 1.01 | locus YCL011C, strain gbp2, active compounds read low 0.979 | locus YCL016C, strain dcc1, active compounds read low 1.03 | locus YCL029C, strain bik1, active compounds read low 0.983 | locus YCL069W, strain vba3, active compounds read low 0.986 | locus YCR088W, strain abp1, active compounds read low 0.999 | locus YDL005C, strain med2, active compounds read low 1.02 | locus YDL035C, strain GPR1, active compounds read low 1.01 | locus YDL040C, strain nat1, active compounds read low 1.02 | locus YDL074C, strain BRE1, active compounds read low 0.994 | locus YDL101C, strain DUN1, active compounds read low 1 | locus YDL185W, strain tfp1, active compounds read low 0.921 | locus YDL192W, strain arf1, active compounds read low 0.988 | locus YDR001C, strain nth1, active compounds read low 0.964 | locus YDR069C, strain doa4, active compounds read low 1.01 | locus YDR101C, strain arx1, active compounds read low 1.03 | locus YDR137W, strain rgp1, active compounds read low 0.978 | locus YDR150W, strain NUM1, active compounds read low 0.988 | locus YDR159W, strain sac3, active compounds read low 1.01 | locus YDR162C, strain NBP2, active compounds read low 1.02 | locus YDR195W, strain ref2 1.09 | locus YDR297W, strain sur2, active compounds read low 0.993 | locus YDR318W, strain mcm21, active compounds read low 0.993 | locus YDR334W, strain swr1, active compounds read low 0.983 | locus YDR335W, strain msn5, active compounds read low 1.02 | locus YDR388W, active compounds read low 1.01 | locus YDR392W, strain spt3, active compounds read low 1.02 | locus YDR502C, strain sam2, active compounds read low 0.998 | locus YEL003W, strain gim4, active compounds read low 0.993 | locus YEL037C, strain rad23, active compounds read low 0.994 | locus YEL061C, strain CIN8 (second series), active compounds read low 0.975 | locus YEL061C, strain CIN8, active compounds read low 0.98 | locus YER015W, strain faa2, active compounds read low 1.01 | locus YER016W, strain bim1, active compounds read low 0.995 | locus YER110C, active compounds read low 0.985 | locus YER111C, strain swi4, active compounds read low 0.994 | locus YER155C, strain BEM2 (second series), active compounds read low 0.993 | locus YER155C, strain BEM2, active compounds read low 0.998 | locus YER167W, strain BCK2, active compounds read low 1 | locus YFR010W, strain ubp6, active compounds read low 1.02 | locus YGL078C, strain dbp3, active compounds read low 0.99 | locus YGL086W, strain mad1, active compounds read low 1.01 | locus YGL167C, strain pmr1, active compounds read low 1 | locus YGL173C, strain kem1, active compounds read low 1.02 | locus YGL227W, strain vid30, active compounds read low 0.974 | locus YGL240W, strain doc1, active compounds read low 1.02 | locus YGL248W, strain PDE1, active compounds read low 1 | locus YGL253W, strain hxk2, active compounds read low 1.01 | locus YGR078C, strain PAC10, active compounds read low 0.998 | locus YGR135W, strain pre9, active compounds read low 0.963 | locus YGR252W, strain gcn5, active compounds read low 0.956 | locus YHR013C, strain ard1, active compounds read low 1.02 | locus YHR027C, strain rpn1, active compounds read low 1.01 | locus YHR030C, strain SLT2, active compounds read low 0.977 and 0.898 | locus YHR079C, strain IRE1 (second series), active compounds read low 0.991 | locus YHR079C, strain IRE1, active compounds read low 0.857 | locus YHR094C, strain hxt1, active compounds read low 0.999 | locus YHR129C, strain ARP1, active compounds read low 1.01 | locus YHR142W, strain chs7, active compounds read low 1.02 | locus YHR200W, strain rpn10, active compounds read low 0.995 | locus YIL066C, strain RNR3, active compounds read low 0.996 | locus YIL073C, strain SPO22, active compounds read low 0.977 | locus YIL125W, strain kgd1, active compounds read low 0.997 | locus YIR030C, strain dcg1, active compounds read low 0.987 | locus YJL092W, strain hpr5, active compounds read low 0.969 | locus YJL095W, strain BCK1 (second series), active compounds read low 0.981 | locus YJL095W, strain BCK1, active compounds read low 1 and 0.908 | locus YJL115W, strain asf1, active compounds read low 0.998 | locus YJL129C, strain trk1, active compounds read low 1.02 | locus YJL134W, strain LCB3, active compounds read low 1 | locus YJL154C, strain vps35, active compounds read low 0.99 | locus YJL164C, strain tpk1, active compounds read low 0.999 | locus YJL166W, strain qcr8, active compounds read low 1.01 | locus YJL168C, strain set2, active compounds read low 1.02 | locus YJL187C, strain SWE1 (second series), active compounds read low 0.998 | locus YJR043C, strain POL32, active compounds read low 1
